Screening results from PubChem BioAssay.
Cruzain inh noDet: inhibitors of Trypanosoma cruzi cruzain without detergent; P25779; purified cruzain, Z-FR-AMC fluorescence, no detergent; Potency, µM, without a hit: max response, negative = inhibition, usual class: inhibitors; actives 2.3% (n = 200,000);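 further: plate controls were enzyme without inhibitor for no effect and buffer without enzyme for full effect; nearly all actives have a fitted effect of over 40% in size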
Target sequence (P25779 123-467 limits assumed): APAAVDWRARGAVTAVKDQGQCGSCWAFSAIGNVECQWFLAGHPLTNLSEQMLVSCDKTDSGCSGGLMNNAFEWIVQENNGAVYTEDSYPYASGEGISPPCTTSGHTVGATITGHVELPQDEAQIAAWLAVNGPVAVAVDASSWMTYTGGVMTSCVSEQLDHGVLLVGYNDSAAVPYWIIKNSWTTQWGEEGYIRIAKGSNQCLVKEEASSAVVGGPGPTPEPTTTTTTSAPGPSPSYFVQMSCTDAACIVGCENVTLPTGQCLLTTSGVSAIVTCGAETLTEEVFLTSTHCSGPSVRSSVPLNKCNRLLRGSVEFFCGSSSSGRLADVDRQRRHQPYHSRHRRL
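Detergent-free condition (0.00005% Triton X-100) in acetate buffer pH 5.5 with DTT. 1.5 nM enzyme and compound were pre-mixed 15 min, then 2 uM Z-FR-AMC substrate added; reaction progress from fluorescence change between first and third reads (60 s).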
Cruzain Triton: inhibitors of Trypanosoma cruzi cruzain with detergent; P25779; purified cruzain, Z-FR-AMC fluorescence, 0.01% Triton; Potency, µM, without a hit: max response, negative = inhibition, actives largely listed as inhibitors; actives 0.43% (n = 200,000); AID 1478;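 further: plate controls were neutral wells for no effect and buffer without enzyme for full effect; nearly all actives have a fitted effect of over 40% in size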
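Compounds were screened in titration against cruzain (1.5 nM) with 0.01% Triton X-100 to counter colloidal aggregation. Activity was the AMC fluorescence increase over 60 s after adding 2 uM Z-FR-AMC at pH 5.5.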
Active calls of the source: *; ? = inconclusive. Only some compounds are listed: those with a hit (about 2.6% of all), similar ones and a draw of the others. The call rests on the fitted dose curve; in most records, active means well fitted curve in the direction sought with a large enough effect; inconclusive means small, poorly fitted or top-dose-only effect, or another doubt; inactive means no such curve, though single readings can be large; an effect the other way counts as inactive or inconclusive. Potency means the concentration at half of the fitted maximal effect.

SMILES	Cruzain inh noDet	Cruzain Triton
Cc1ccc(CSCCC(=O)N2CCN(c3ccc(F)cc3)CC2)cc1	18.8%	1.2%
CCc1cc2ccc(OC)cc2nc1SCC(=O)Nc1cc(C)on1	10µM*	6.7%
COc1cccc(C(=O)Nc2ccc(-n3nncc3-c3ccccc3)cc2)c1	-5.0%	2.1%
COc1ccc(N2C(=O)C(Cl)=C(N3CCN(Cc4ccccc4)CC3)C2=O)cc1	-29.0%	17.8µM*
Cc1ccc(-c2nnc(SCC(=O)N3CCCc4ccccc43)o2)cc1	-2.9%	-1.7%
Cc1ccc(NC(=S)/C(=C(\[O-])c2ccc(C)c([N+](=O)[O-])c2)[n+]2ccccc2)cc1C	25.1µM*	-6.3%
C=CCSc1n[nH]c2nc3c(c(=O)n12)C1(CCCC1)Cc1ccccc1-3	10µM*	1.9%
N#C/C(=C\c1ccc(-c2ccccc2Cl)o1)C(=O)Nc1nc2ccccc2s1	?	-4.7%
CC(C)COC(=O)c1ccccc1C(=O)OCC(C)C	-1.0%	1.4%
Cc1cc2oc3c(c(=O)c2cc1C)C(c1cccc(Br)c1)N(Cc1ccco1)C3=O (stereo not drawn)	?	-3.1%
C[C@H](C(=O)c1ccccc1)C(c1ccccc1)N1CCOCC1 (stereo partly drawn)	9.8%	4.6%
COC(=O)c1c(-c2cccs2)csc1NC(=O)COc1ccc(C)cc1	-16.6%	0.2%
CCOc1ccc(CCNC(=O)Cn2nnc(-c3ccc(OC)c(OC)c3)n2)cc1OCC	?	0.0%
CCCSC1=C(C#N)C(c2cccs2)C(C(=O)Nc2ccccc2)=C(C)N1 (stereo not drawn)	25.1µM*	-12.3%
COc1ccc(-c2csc(-n3ncc(-c4cccs4)c3N)n2)cc1	1.58µM*	5.1%
COc1ccc(N2CCN(CCNC(=O)CCNS(=O)(=O)c3cccs3)CC2)cc1	-6.9%	1.6%
Cc1cc(=O)oc2c(CN(CC(C)C)CC(C)C)c(O)ccc12	?	25.1µM*
CCCc1cc(=O)oc2c(CN3CCCC3)c(O)ccc12	?	25.1µM*
COc1ccc(-c2cc(-c3ccccc3)nc(SCC(=O)Nc3ncc(C)s3)c2C#N)cc1	7.94µM*	-5.2%
COc1ccc(NC(=O)c2cc(C)nc3ccccc23)cc1S(=O)(=O)Nc1ccccc1Cl	?	-6.9%
Cc1cccc(Nc2nc(N)c([N+](=O)[O-])c(N3CCC(C)CC3)n2)c1	2.8%	-8.1%
Cc1ccc(NS(=O)(=O)c2cccc(C(=O)N/N=C/c3ccc4c(c3)OCCO4)c2)c(C)c1	6.31µM*	-13.2%
COC(=O)C(C)NC(=O)C(C)NC(=O)OCc1ccccc1 (stereo not drawn)	-3.5%	0.0%
COC(=O)[C@]1(C)CCC[C@]2(C)c3ccc(C(C)C)cc3C(=O)CC12 (stereo partly drawn)	-2.0%	1.1%
Cc1cccc(C(=O)n2nc(-c3ccco3)nc2NCc2ccccc2)c1	-15.3%	-4.9%
SMILES	Cruzain inh noDet	Cruzain Triton
Nc1c(C(=O)Nc2ccc(C(F)(F)F)cc2)sc2nc(-c3cccs3)ccc12	?	-8.8%
CC1(C)C(C=C(Cl)Cl)C1C(=O)Nc1ccc([N+](=O)[O-])cc1 (stereo not drawn)	10µM*	12.6µM*
O=C(Nc1ccc(N2CCOCC2)cc1)c1ccc2nc(-c3ccco3)c(-c3ccco3)nc2c1	-3.5%	-5.7%
COc1ccc(OC)c(NC(=O)C2CCN(S(=O)(=O)c3ccc4c(c3)CCCC(=O)N4)CC2)c1	10.7%	-2.1%
COc1ccc(/C=N/NC(=S)Nc2ccccc2)cc1COc1ccccc1F	12.6µM*	-3.8%
CC(=O)c1ccc(NC(=O)c2ccc3c(c2)N(Cc2cccc(Cl)c2)C(=O)c2ccccc2S3(=O)=O)cc1	10µM*	-1.8%
O=Nc1c(-c2c(O)[nH]c3cc(Br)ccc23)[nH]c2ccccc12	31.6µM*	-3.4%
COc1ccc(C(C(=O)NC2CCCC2)N(C(=O)c2snc(-c3ccc(F)cc3)c2N)c2ccc(OC)cc2)cc1 (stereo not drawn)	25.1µM*	1.7%
COc1cc(C/C=C\c2ccccc2)c(OC)cc1O	1.0%	-6.0%
Cc1ccc(-c2nc3c4ccccc4[nH]c(=O)n3n2)cc1	-3.3%	-3.5%
CN1CCc2nc3sc(C(=O)C45CC6CC(CC(C6)C4)C5)c(N)c3cc2C1	12.6µM*	?
COc1ccc(-n2c(=O)c(C)nc3cnc(Nc4cccc(OC)c4)nc32)cc1	?	-10.2%
CCc1c2c(nc3cccc(SC)c13)COC2	-4.0%	-13.2%
COC(=O)c1ccccc1NC(=O)CCCn1nc(C)c2sc3ccccc3c2c1=O	-9.0%	-3.4%
C(=NC1CCCCC1)=NC1CCCCC1	-4.0%	3.0%
CCC1CCCCN1S(=O)(=O)c1ccc(NC(=O)c2nc(SC)ncc2Cl)cc1 (stereo not drawn)	-7.6%	-5.6%
COc1ccccc1-n1c(SCC(=O)Nc2ccc(C)cc2)nc(O)cc1=O	5.1%	-2.7%
COc1cccc(OC)c1C(=O)Nc1nc2c(s1)CCc1ccccc1-2	6.7%	0.1%
O=C(c1ccccc1)c1nc2ccccc2n(CCCn2c(=O)c(C(=O)c3ccccc3)nc3ccccc32)c1=O	10µM*	-0.6%
N#C/C(=C\c1c(Oc2ccc(Br)cc2)nc2ccccn2c1=O)c1nc2ccccc2s1	-16.7%	-17.1%
CCOC(=O)Cc1csc(NC(=O)COc2ccc(N(C)S(=O)(=O)c3ccc(C)cc3)cc2)n1	-7.0%	-5.4%
CCc1nnc(NS(=O)(=O)c2ccc(NC(=S)NC(=O)c3ccc(Br)cc3)cc2)s1	7.0%	?
Cc1ccc(Cn2cc(S(=O)(=O)c3ccc(Cl)cc3)c(=O)c3cc(F)ccc32)cc1	?	0.4%
N=c1oc2cc(O)ccc2cc1C(=O)Nc1nc2ccccc2s1	20µM*	12.6µM*
O=[N+]([O-])c1ccc(CSc2nc3ccccc3[nH]2)cc1	-2.9%	-14.1%
SMILES	Cruzain inh noDet	Cruzain Triton
CC(C)NC(=O)CSc1nc(-c2cccs2)cc(-c2ccccc2)c1C#N	20µM*	-6.8%
CCn1c(C)c(C)c2cc(C(=O)NCC(C)c3ccccc3)ccc21 (stereo not drawn)	-29.4%	-8.4%
Cn1c(CNC(=O)CSc2n[nH]c(-c3ccccc3Cl)n2)nc2ccccc21	5.2%	-4.6%
CCC(CC)C(=O)Nc1c(C(=O)N2CCN(c3ccccc3F)CC2)oc2ccccc12	?	-0.3%
Cc1cccc(OCC(=O)Nc2ccc(N3CCN(S(C)(=O)=O)CC3)cc2)c1C	12.6µM*	7.7%
Cc1nc(NC2CCCCC2)c2nc(-c3ccccc3)n(CCN(C)C)c2n1	-1.1%	-3.5%
CCOC(=O)C1(C)C=C(Nc2ccc(C)cc2)C(=O)N1c1ccccc1 (stereo not drawn)	4.8%	-2.3%
Cc1ccc(S(=O)(=O)c2c(N)n(/N=C/c3ccco3)c3nc4ccccc4nc23)cc1C	15.8µM*	-21.6%
C[C@@]12CCC(=O)C=C1CC[C@H]1C2[C@@H](O)C[C@]2(C)[C@@H]1CC[C@@]2(O)C(=O)CO (stereo partly drawn)	-4.0%	2.7%
CCc1ccc(N2C(=O)C(Cl)=C(N3CCOCC3)C2=O)cc1	-1.3%	-22.1%
